Assay [1] in a line: EMT-state selective cytotoxicity in co-culture – imaging, PC-3E GFP, TEM4-18 mCherry, primary screen (AID 1345086;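 active = compounds killing one labelled cell type while sparing the other, by normalised counts and ratio limits, not self-fluorescent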;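 as to all read-outs here: cells exposed to compound for 72 h before imaging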;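 as to red/green cell ratio (normalised): normalised mesenchymal count divided by normalised epithelial count so high means epithelial killing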). Conditions: PC-3E GFP / TEM4-18 mCherry co-culture, imaging cell counts, at 1 µM; for red/green cell ratio (normalised): actives lie on both sides, counts scaled to control wells, 1 = unselective.
The nature of assay [2]: viability loss with induced miR-34 in A549 – imaging, A549 dox-inducible miR-34, nuclei and caspase counts, primary screen (AID 1347080). Conditions: A549 miR-34 inducible, Hoechst nuclei count, 48 h.
A short description of assay [3]: MELAS cybrid and Rieske KO viability enhancers – cell-based, MELAS cybrids, Rieske KO mouse fibroblasts, CellTiter-Glo, primary screen (AID 1508586;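 active = mean z-score across replicates of 1.96 or higher in either the MELAS or the Rieske mutant cell line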;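 also: z relative to plate mean and SD of compound and empty wells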). Conditions: low glucose. (In general: Cellular ATP, detected with luciferase, serves as a proxy for viable cell number.)
The nature of assay [4]: galactose survival enhancers in mitochondrial complex I cybrids – cell-based, galactose medium, ATP luminescence, primary screen (AID 1645843;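 active = z-score of at least 1.8 in each of two replicates, scored against plate mean and spread of sample wells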;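 also: positive z means more ATP and so rescue of galactose-driven cybrid death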). Conditions: complex I mutant cybrid cells, 72 h, stronger effect = higher value.
Assay [5] deals with NAD(+) hydrolase SARM1 (Homo sapiens) (UniProt Q6SZW1). As to the kind of experiment: blocking NAD cleavage by SARM1 SAM-TIR – cell lysate, NAD-Glo luminescence (AID 1508614;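 active = compound whose remaining NAD level is above about 45 nM, limit read from the data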;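 also: higher remaining NAD means stronger inhibition of SARM1 NADase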). Conditions: SAM-TIR HEK293T lysate NADase, at 1 µM, stronger effect = higher value.
A short description of assay [6]: compounds altering viability of human ES cells (AID 493140; call rule not given here;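 also: cells exposed to compounds for four days before counting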). Conditions: human embryonic stem cell survival screen; stronger effect = higher value.
Assay [7] can be described thus: P. berghei load reduction in hepatocytes – cell-based, HepG2, luciferase luminescence, HepG2 viability, primary screen (AID 624349; in the data active = parasite load remaining mostly below about 12%, no sharp cut-off; inactive = mostly above about 10%;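 also: 100% = mean of DMSO negative control wells on the same plate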). Conditions: P. berghei liver stage in HepG2, luciferase luminescence, concentration not given here; parasite load remaining: stronger effect = lower value; viability: measured here: HepG2 viability without parasites.
[8] abbreviates: measured here: epithelial PC-3E GFP cell survival.
Setting [9] is: measured here: mesenchymal TEM4-18 mCherry cell survival.
Where [10] appears, read: stronger effect = lower value, cell number ratio, induced over uninduced.
The mark [11] stands for this setting: measured here: relative caspase fold change +Dox/-Dox.
Where [12] appears, read: measured here: total cells with miR-34 induction, stronger effect = lower value.
[13] abbreviates: measured here: total cells without miR-34 induction.
[14] abbreviates: MELAS cybrid survival, CellTiter-Glo 48 h, stronger effect = higher value.
[15] abbreviates: Rieske KO mouse fibroblast survival, CellTiter-Glo 72 h.

Values joined by “and” are separate entries in the source; they are usually repeats but may differ in a detail not shown here. Equal values may be shown once. Active and inactive are the calls of the source.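 The calls were made as follows, unless noted: active = compounds whose cell count with miR-34 switched on is under 0.7 times the count with it off; inactive = the rest.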

As usually defined, the viability is a per cent measure of how many cells are alive, often set against a control.

Chain of NAD(+) hydrolase SARM1 (Homo sapiens) (Q6SZW1 whole entry, looked up): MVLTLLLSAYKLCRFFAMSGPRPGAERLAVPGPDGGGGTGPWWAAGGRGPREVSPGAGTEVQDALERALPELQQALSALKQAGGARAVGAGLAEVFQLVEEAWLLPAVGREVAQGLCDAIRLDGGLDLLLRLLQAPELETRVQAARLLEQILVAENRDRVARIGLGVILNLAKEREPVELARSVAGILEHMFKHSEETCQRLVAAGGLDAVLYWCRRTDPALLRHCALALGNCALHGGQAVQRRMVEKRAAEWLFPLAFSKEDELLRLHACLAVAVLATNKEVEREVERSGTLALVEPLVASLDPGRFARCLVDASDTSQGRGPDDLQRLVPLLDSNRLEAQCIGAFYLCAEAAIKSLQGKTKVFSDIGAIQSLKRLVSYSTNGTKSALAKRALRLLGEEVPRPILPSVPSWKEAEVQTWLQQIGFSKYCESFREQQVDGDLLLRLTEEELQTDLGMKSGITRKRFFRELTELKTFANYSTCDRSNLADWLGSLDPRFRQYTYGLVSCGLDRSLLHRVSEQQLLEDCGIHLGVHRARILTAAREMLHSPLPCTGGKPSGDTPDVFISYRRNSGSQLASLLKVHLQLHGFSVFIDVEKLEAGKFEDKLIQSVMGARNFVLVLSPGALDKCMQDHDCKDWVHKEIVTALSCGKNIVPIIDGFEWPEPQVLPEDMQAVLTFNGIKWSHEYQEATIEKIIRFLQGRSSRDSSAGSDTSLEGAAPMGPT

In the case of `Nc1ccn(C2CSC(CO)O2)c(=O)n1` (stereo not given), in assay [1], the red/green cell ratio (normalised) was 1 (inactive). Further, the results for the normalised cell number in assay [1] (setting [8]) and in assay [1] (setting [9]) were 1.14 and 1.13, respectively. The fold change in assay [2] (setting [10]) is 0.986 (inactive) and 0.882 (inactive); in assay [2] (setting [11]), 1.5 and 0.897. For the same compound, the cell count in assay [2] (setting [12]) is 10000 and 7840; in assay [2] (setting [13]), 10200 and 8880. In addition, the z-score in assay [3] (setting [14]) is -0.261 (inactive); in assay [3] (setting [15]), 0.414; in assay [4], 1.16 (inactive).
For the compound `C[C@H](N[C@@H](CCc1ccccc1)C(=O)O)C(=O)N1Cc2ccccc2C[C@H]1C(=O)O`, in assay [1], the red/green cell ratio (normalised) was 0.82 (inactive). Further, the normalised cell number in assay [1] (setting [8]) turned out to be 1.1; in assay [1] (setting [9]), 0.91. Further, the fold change is 0.868 (inactive) in assay [2] (setting [10]) and 0.983 in assay [2] (setting [11]). In addition, the figures for the cell count in assay [2] (setting [12]) and in assay [2] (setting [13]) were 8350 and 9630, respectively. Besides, the remaining NAD in assay [5] was 10 nM (inactive).
For the compound `NC(N)=NCC1COC2(CCCCC2)O1` (stereo not given), in assay [6], the survival was 5.58 (inactive). Further, the parasite load remaining in assay [7] was 70.3% (inactive). In assay [7], the viability stood at 91.8%. Also, the red/green cell ratio (normalised) in assay [1] is 1.08 (inactive). The normalised cell number worked out at 1.11 in assay [1] (setting [8]) and 1.2 in assay [1] (setting [9]). Moreover, the fold change in assay [2] (setting [10]) was 0.907 (inactive); in assay [2] (setting [11]), 1.21. The figures for the cell count in assay [2] (setting [12]) and in assay [2] (setting [13]) were 9550 and 10500, respectively. In addition, the figures for the z-score in assay [3] (setting [14]) and in assay [3] (setting [15]) were 0.764 (inactive) and 0.202, respectively. Besides, in assay [5], the remaining NAD is 10 nM (inactive).
Regarding `NC(=O)C(c1ccccc1)(c1ccccc1)C1CCN(CCc2ccc3c(c2)CCO3)C1` (stereo not given), the red/green cell ratio (normalised) in assay [1] is 1.14 (inactive). The results for the normalised cell number in assay [1] (setting [8]) and in assay [1] (setting [9]) were 1.01 and 1.15, respectively. Besides, the fold change in assay [2] (setting [10]) was 0.961 (inactive) and 0.867 (inactive) and 0.884 (inactive); in assay [2] (setting [11]), 1.17 and 0.544 and 0.774. For the same compound, the cell count was 7990 and 7300 and 7280 in assay [2] (setting [12]); 8310 and 8420 and 8230 in assay [2] (setting [13]). The z-score is 0.59 (inactive) and -0.239 (inactive) in assay [3] (setting [14]); 0.395 and -0.187 in assay [3] (setting [15]); -0.58 (inactive) in assay [4].
On to `O=C(O)C1CSCN1` (stereo not given), for which the red/green cell ratio (normalised) in assay [1] is 0.88 (inactive). In addition, the normalised cell number amounted to 1.25 in assay [1] (setting [8]) and 1.1 in assay [1] (setting [9]). In addition, the fold change in assay [2] (setting [10]) was 0.957 (inactive); in assay [2] (setting [11]) it was 0.618. Also, the cell count in assay [2] (setting [12]) is 9140; in assay [2] (setting [13]) it was 9550. Moreover, in assay [5], the remaining NAD was 10 nM (inactive).
As for `CCN(CC)CCOCCOC(=O)C(CC)(CC)c1ccccc1`, the red/green cell ratio (normalised) in assay [1] was 1.07 (inactive). The normalised cell number in assay [1] (setting [8]) stood at 0.85; in assay [1] (setting [9]), 0.9. The fold change in assay [2] (setting [10]) was 0.879 (inactive) and 0.86 (inactive); in assay [2] (setting [11]), 0.849 and 0.967. Moreover, the cell count is 7300 and 7460 in assay [2] (setting [12]); 8310 and 8670 in assay [2] (setting [13]). In addition, the z-score is -0.986 (inactive) in assay [3] (setting [14]), -0.272 in assay [3] (setting [15]) and -0.65 (inactive) in assay [4]. For the same compound, the remaining NAD in assay [5] was 10 nM (inactive).
Consider `CCC[C@@H]1C[C@@H](C(=O)N[C@@H](C2O[C@H](SC)[C@H](O)[C@@H](O)[C@H]2O)[C@H](C)Cl)N(C)C1` (stereo not given in full), for which the survival in assay [6] was 18.7 (inactive). Further, the parasite load remaining in assay [7] is 39.2% (inactive) and 98.8% (inactive) and 83.4% (inactive). For the same compound, the viability in assay [7] was 46.1% and 89% and 92.6%. Further, the red/green cell ratio (normalised) in assay [1] is 1.26 (inactive). Moreover, the normalised cell number in assay [1] (setting [8]) turned out to be 1.17; in assay [1] (setting [9]), 1.47. For the same compound, the fold change in assay [2] (setting [10]) was 0.895 (inactive) and 0.881 (inactive); in assay [2] (setting [11]) it was 1.74 and 1.41. The cell count was 9010 and 10700 in assay [2] (setting [12]); 10100 and 12200 in assay [2] (setting [13]). Also, the values for the z-score in assay [3] (setting [14]) and in assay [3] (setting [15]) were 0.619 (inactive) and -0.624, respectively.
Regarding `O=C(O)Cc1cc(I)c(Oc2ccc(O)c(I)c2)c(I)c1`, the survival in assay [6] is 18.8 (inactive). Moreover, the parasite load remaining in assay [7] was 35.5% (inactive) and 118% (inactive). The viability in assay [7] is 46% and 91.7%. Besides, in assay [1], the red/green cell ratio (normalised) was 0.98 (inactive). In addition, the results for the normalised cell number in assay [1] (setting [8]) and in assay [1] (setting [9]) were 1.1 and 1.08, respectively. The fold change was 1.03 (inactive) and 0.918 (inactive) and 0.892 (inactive) in assay [2] (setting [10]); 0.599 and 1.29 and 1.64 in assay [2] (setting [11]). Moreover, the cell count in assay [2] (setting [12]) is 7190 and 8760 and 9000; in assay [2] (setting [13]) it was 6990 and 9530 and 10100. For the same compound, the z-score was -0.0879 and -3.89 (inactive) in assay [3] (setting [14]); 5.02 and -3.53 in assay [3] (setting [15]). Moreover, the remaining NAD in assay [5] is 10 nM (inactive).

For the origin of these results see PubChem BioAssay.
